The source of these data is PubChem BioAssay (NCI).

About 83,000 compounds went through this panel and 20% of them were active in at least one assay; those are over-represented in the sample as a whole.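 Single-dose data. Exposure time 48 hours. Values below 10 considered active.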 A number with no mark means an inactive call. Active and inactive are the calls of the source.

Assay in all cases: NCI-60 one-dose screen, 48 h (100 = growth as untreated, 0 = no growth, -100 = all killed)
In one test the test system is SK-MEL-2 melanoma. Particulars: 10 µM unless noted.
Another test has as its system SN12C renal. The settings on record: 10 µM unless noted.
The next test deals with UO-31 renal. Particulars: 10 µM unless noted.
A further test has as its system TK-10 renal. The settings on record: 10 µM unless noted.
The test system of the next test is ACHN renal. Particulars: 10 µM unless noted.
Another test has as its system CAKI-1 renal. Particulars: 10 µM unless noted.
The test system of a further test is A498 renal. Particulars: 10 µM unless noted.
The test system of the next test is CCRF-CEM leukemia. Particulars: 10 µM unless noted.
The next test deals with MOLT-4 leukemia. The settings on record: 10 µM unless noted.
A further test relates to SR leukemia. The settings on record: 10 µM unless noted.
The test system of the next test is RPMI-8226 leukemia. The settings on record: 10 µM.
The subject of a further test is OVCAR-8 ovarian. The settings on record: 10 µM unless noted.
For a further test, the system named is OVCAR-5 ovarian. Particulars: 10 µM unless noted.
The subject of another test is OVCAR-4 ovarian. The settings on record: 10 µM unless noted.
The test system of the next test is SK-OV-3 ovarian. The settings on record: 10 µM.
The next test relates to IGROV1 ovarian. Particulars: 10 µM unless noted.
A further test deals with OVCAR-3 ovarian. Particulars: 10 µM unless noted.
The next test has as its system HS 578T breast. Particulars: 10 µM unless noted.
The next test has as its system NCI/ADR-RES ovarian. Particulars: 10 µM unless noted.

With `Cc1ccc(-c2c3c(N)c4c(nc3nc3c2c(C)nn3-c2ccccc2)CCCC4)cc1`, the growth in the test with SK-MEL-2 melanoma is 96%; with SN12C renal it was 99.8%; in the test with UO-31 renal, 88%; with TK-10 renal, 102%; with ACHN renal, 97.7%; in the test with CAKI-1 renal it was 93.2%. Also, the growth with A498 renal was 92.2%; with CCRF-CEM leukemia it was 82.7%; in the test on MOLT-4 leukemia, 92.6%; in the test on SR leukemia it was -4.06% (active); in the test with RPMI-8226 leukemia it was 94.1%; with OVCAR-8 ovarian, 98.1%. For the same molecule, the growth is 101% with OVCAR-5 ovarian; 96% in the test with OVCAR-4 ovarian; 99.9% in the test on SK-OV-3 ovarian; 98.6% with IGROV1 ovarian; 116% in the test on OVCAR-3 ovarian; 105% with HS 578T breast. In the test with NCI/ADR-RES ovarian, the growth is 106%.

As to `COc1ccc(-c2csc3c2-n2cccc2C3=O)cc1O`, the growth with SK-MEL-2 melanoma is 26.9%; in the test with SN12C renal, 29.6%; in the test with UO-31 renal, 31.5%; in the test on TK-10 renal, 51.3%; in the test with ACHN renal, 31.7%; in the test on CAKI-1 renal, 43.1%. In addition, the growth in the test with A498 renal is 38.5%; with CCRF-CEM leukemia it was 0.363% (active); with MOLT-4 leukemia it was -10.8% (active); in the test with SR leukemia, -6.8% (active); with RPMI-8226 leukemia it was -19.8% (active); in the test on OVCAR-8 ovarian, 5.09% (active). The growth in the test with OVCAR-5 ovarian is 84.5%; with OVCAR-4 ovarian, 37.4%; in the test with SK-OV-3 ovarian, 1.75% (active); with IGROV1 ovarian it was 20.3%; in the test with OVCAR-3 ovarian, -38.7% (active); in the test with HS 578T breast it was 32.7%. The growth in the test on NCI/ADR-RES ovarian is -25.4% (active).

For the molecule `Cc1nc2cc(Nc3nc(Cl)nc(Nc4ccc(F)cc4)n3)ccc2n1Cc1ccccc1`, the growth with SK-MEL-2 melanoma was 111%; in the test on SN12C renal it was 77.9%; with UO-31 renal it was 80.7%; in the test on TK-10 renal, 58.5%; with ACHN renal, 36.2%; in the test with CAKI-1 renal, 87.7%. In addition, the growth in the test with A498 renal was 69.3%; in the test on CCRF-CEM leukemia, 78.5%; in the test with MOLT-4 leukemia it was 90.6%; in the test on SR leukemia it was 57.5%; in the test with RPMI-8226 leukemia, 15.3%; in the test with OVCAR-8 ovarian, 81.5%. For the same molecule, the growth in the test on OVCAR-5 ovarian was 86.3%; in the test on OVCAR-4 ovarian, 85.8%; with SK-OV-3 ovarian, 95.9%; with IGROV1 ovarian, 83%; in the test with OVCAR-3 ovarian it was 94.2%; with HS 578T breast, 79.5%. Also, the growth in the test on NCI/ADR-RES ovarian was 95.6%.

As for `Cc1cc(=O)oc2c1ccc1oc(C(=O)c3ccccc3)c(C)c12`, the growth was 104% in the test with SK-MEL-2 melanoma; 71% in the test on SN12C renal; 100% in the test with UO-31 renal; 113% with TK-10 renal; 76.9% in the test on ACHN renal; 77.1% in the test on CAKI-1 renal. In addition, the growth is 82.8% in the test with A498 renal; 69.1% in the test with CCRF-CEM leukemia; 76.8% in the test on MOLT-4 leukemia; 60.3% in the test on SR leukemia; 69.5% in the test on RPMI-8226 leukemia; 76.2% in the test on OVCAR-8 ovarian. Also, the growth was 104% in the test on OVCAR-5 ovarian; 66.8% with OVCAR-4 ovarian; 109% with SK-OV-3 ovarian; 102% in the test on IGROV1 ovarian; 85.6% in the test with OVCAR-3 ovarian; 103% with HS 578T breast. The growth in the test on NCI/ADR-RES ovarian was 83.3%.

In the case of `Cc1nc2cc(Nc3nc(Nc4ccc(F)cc4)nc(N4CCN(C)CC4)n3)ccc2n1Cc1ccccc1`, the growth in the test with SK-MEL-2 melanoma is -20.5% (active); in the test with SN12C renal it was 34.9%; in the test on UO-31 renal, -29% (active); with TK-10 renal, -12.1% (active); with ACHN renal, 9.69% (active); in the test on CAKI-1 renal, 18.6%. The growth with A498 renal was 29.2%; in the test with CCRF-CEM leukemia, -7.07% (active); in the test on MOLT-4 leukemia it was 1.11% (active); with SR leukemia it was -21.6% (active); in the test on RPMI-8226 leukemia, -40.2% (active); with OVCAR-8 ovarian, 11.6%. The growth with OVCAR-5 ovarian was 42.9%; with OVCAR-4 ovarian, -7.19% (active); with SK-OV-3 ovarian it was 68.7%; in the test on IGROV1 ovarian, 24.6%; in the test on OVCAR-3 ovarian, -35.6% (active); with HS 578T breast, -19.4% (active). Besides, the growth in the test on NCI/ADR-RES ovarian was 43.1%.

For `CCN(C(=O)c1ccc2c3c(cccc13)C=C2)c1ccccc1`, the growth was 84.9% with SK-MEL-2 melanoma; 94.7% with SN12C renal; 82.9% with UO-31 renal; 110% in the test on TK-10 renal; 100% in the test on ACHN renal; 88.7% in the test on CAKI-1 renal. Besides, the growth in the test on A498 renal was 90.2%; in the test with CCRF-CEM leukemia it was 104%; in the test with MOLT-4 leukemia it was 88.6%; with SR leukemia, 83.4%; with RPMI-8226 leukemia, 96.7%; in the test on OVCAR-8 ovarian, 91.2%. In addition, the growth is 90.5% in the test with OVCAR-5 ovarian; 106% in the test with OVCAR-4 ovarian; 96% in the test with SK-OV-3 ovarian; 102% in the test on IGROV1 ovarian; 112% in the test with OVCAR-3 ovarian; 120% in the test with HS 578T breast.

Take `COc1nc2c(cc1S(=O)(=O)c1ccccc1)CCc1c-2cnn1-c1ccccc1`: the growth is 83.4% in the test on SK-MEL-2 melanoma; 77.9% in the test with SN12C renal; -65.3% (active) in the test with UO-31 renal; 67.9% in the test on TK-10 renal; 71.1% in the test with ACHN renal; 58.2% in the test with CAKI-1 renal. For the same molecule, the growth with A498 renal is 54.6%; in the test with CCRF-CEM leukemia it was 68.6%; in the test on MOLT-4 leukemia, 54.5%; in the test on SR leukemia it was 45.4%; in the test with RPMI-8226 leukemia, 62.6%; in the test on OVCAR-8 ovarian, 76.4%. Besides, the growth was 81.1% with OVCAR-5 ovarian; 76.7% in the test on OVCAR-4 ovarian; 87.2% in the test on SK-OV-3 ovarian; 79.6% in the test with IGROV1 ovarian; 88.9% in the test on OVCAR-3 ovarian; 85.2% with HS 578T breast. The growth in the test with NCI/ADR-RES ovarian is 80.8%.

With `Brc1ccc(SCN(CSc2ccc(Br)cc2)Cc2ccccc2)cc1`, the growth in the test on SK-MEL-2 melanoma is 94.6%; in the test on SN12C renal, 27.3%; in the test on UO-31 renal it was 39%; in the test with TK-10 renal, 113%; in the test on ACHN renal, 87.3%; with CAKI-1 renal, 73%. The growth was 56.3% in the test on A498 renal; 4.88% (active) in the test with CCRF-CEM leukemia; 17% with MOLT-4 leukemia; 34.6% in the test with SR leukemia; 36.3% in the test with RPMI-8226 leukemia; 74.4% with OVCAR-8 ovarian. In addition, the growth with OVCAR-5 ovarian was 90.1%; in the test on OVCAR-4 ovarian it was 75.5%; in the test on SK-OV-3 ovarian, 93.9%; with IGROV1 ovarian it was 35.6%; with OVCAR-3 ovarian, 91.6%; in the test with HS 578T breast, 88.1%. For the same molecule, the growth in the test with NCI/ADR-RES ovarian was 73.4%.

As to `COc1ccc(/C=C2\CN(Cc3cn(CCCNc4ccnc5cc(Cl)ccc45)nn3)C/C(=C\c3ccc(OC)cc3)C2=O)cc1`, the growth in the test with SK-MEL-2 melanoma was 90.4%; in the test on SN12C renal, 67%; in the test with UO-31 renal, 54.7%; in the test with TK-10 renal, 94.9%; in the test with ACHN renal, 79.6%; in the test with CAKI-1 renal it was 92.6%. In addition, the growth in the test on A498 renal is 52.9%; with CCRF-CEM leukemia, 1.02% (active); in the test with MOLT-4 leukemia, 32.2%; in the test on SR leukemia, -6.55% (active); in the test on RPMI-8226 leukemia, 18%; in the test on OVCAR-8 ovarian, 1.09% (active). Also, the growth in the test with OVCAR-5 ovarian is 120%; in the test with OVCAR-4 ovarian, 55.1%; with SK-OV-3 ovarian it was 70.7%; with IGROV1 ovarian, 65%; in the test on OVCAR-3 ovarian, 68.7%; with HS 578T breast, 81.5%. The growth with NCI/ADR-RES ovarian is 50.7%.
